In PubChem BioAssay AID720511 (Broad Institute, 2013):
The whole screen tested about 350,000 compounds, of which about 1,300 (0.37%) were called active. The sample as a whole holds a higher share of actives than the screen did. A number with no mark means an inactive call.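 Rule for the calls: active = mean added fluorescence quench of at least 8% versus neutral control, with both replicates also reaching 8%; inconclusive = only one of the mean or replicate conditions met; inactive = mean below 8% and not both replicates reaching 8%.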

Test: F508del CFTR correction, initial screen, CFBE line, single point (AID 720511);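 note: cells transiently co-express mutant CFTR-F508del with the halide-sensitive YFP; corrector assay measuring rescue of mutant channel to the surface after 24 h compound exposure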
Conditions: CFBE cells, YFP halide quenching, at 7.58 µM, hits give high values

| Compound | activity (quench increase) |
| --- | --- |
| COC(=O)C1=C(c2ccc(OCc3ccccc3)cc2)C[C@@H]2CC[C@H]1N2C(=O)NCc1ccc(Cl)cc1 | 4.11% |
| C[C@]12CCC3C(CC[C@H]4C[C@@H](O)CC[C@]34C)C1C[C@@H](O)[C@H]2O (stereo not given in full) | 1.25% |
| C/C=C/c1ccc(C2[C@@H]3CN(Cc4cncnc4)C[C@H]2N3)cc1 (stereo not given in full) | 2.42% [% fluorescence drop versus neutral controls, stimulated with forskolin plus potentiator P3] |
| C[C@]12CCC3C(CC[C@H]4[C@H](O)[C@H](O)CC[C@]34C)C1CC[C@@H]2O (stereo not given in full) | 0.916% |
| C[C@]12CCC3C(CC[C@H]4[C@H](O)[C@H](O)CC[C@]34C)C1CCC2=O (stereo not given in full) | 11.1% (active) |
